# According to PubChem BioAssay (NCI):
# Compounds without any hit were thinned out: in the full panel of roughly 79,000, 15% have a hit. A number with no mark means an inactive call. Active and inactive are the calls of the source. No stated cut-off is given here; in the data, active means growth inhibition above about 70%; inactive means the rest.
# Tests used:
# [1] = NCI Yeast Anticancer Drug Screen. Data for the rad50 strain (AID 155);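 further: 0% = growth of vehicle-only cultures of the same strain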; settings: S. cerevisiae rad50 strain growth inhibition; at 50.0 µM; stronger effect = higher value
# Method in brief: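 DNA repair mutant yeast, compound exposure, growth read-out; inhibition is taken relative to vehicle.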
# [2] = NCI Yeast Anticancer Drug Screen. Data for the mec2-1 strain (AID 157); settings: S. cerevisiae mec2-1 strain, at 50.0 µM, stronger effect = higher value
# Method in brief: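 mec2-1 yeast strain, carrying an alteration in DNA damage repair or cell cycle control, was exposed to compounds; growth inhibition was measured relative to vehicle-treated controls.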
# [3] = NCI Yeast Anticancer Drug Screen. Data for the sgs1 mgt1 strain (AID 161);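 further: 0% = growth of cultures given vehicle only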; settings: S. cerevisiae sgs1 mgt1 strain, at 50.0 µM, stronger effect = higher value
# Method in brief: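 Yeast cells carrying a defined DNA-repair defect were exposed to test compounds. Growth inhibition was measured relative to vehicle-treated controls.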
# [4] = NCI Yeast Anticancer Drug Screen. Data for the cln2 rad14 strain (AID 165);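 further: 0% = growth equal to vehicle treated cultures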; settings: S. cerevisiae cln2 rad14 strain, at 50.0 µM, stronger effect = higher value
# Method in brief: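 Yeast carrying cln2 and rad14 alterations (cell cycle control and DNA damage repair) were exposed to compounds. Growth inhibition was measured against vehicle-treated controls.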
# [5] = NCI Yeast Anticancer Drug Screen. Data for the bub3 strain (AID 167); settings: S. cerevisiae bub3 mutant strain, at 50.0 µM, stronger effect = higher value
# Method in brief: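 In this screen, a yeast mutant lacking normal mitotic checkpoint function is challenged with compound. Relative growth versus vehicle gives the inhibition value.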
# [6] = NCI Yeast Anticancer Drug Screen. Data for the mlh1 rad18 strain (AID 175); settings: S. cerevisiae mlh1 rad18 strain growth inhibition; at 50.0 µM; stronger effect = higher value
# Method in brief: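 Growth inhibition of the yeast strain was measured after compound exposure and expressed relative to vehicle-treated controls. The strain carries defined defects in DNA damage repair.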
SMILES,growth inhibition [1],growth inhibition [2],growth inhibition [3],growth inhibition [4],growth inhibition [5],growth inhibition [6]
O=[N+]([O-])c1cccc(S/N=C/c2ccccc2)c1,98.8% (active),98.4% (active),99% (active),92.3% (active),98.5% (active),98.8% (active)
Cc1ccc(NC(=O)COc2cc(Cl)c(Cl)cc2Cl)cc1[N+](=O)[O-],-8.55%,-9.1%,-6.6%,10.2%,0.1%,0.4%
C[C@H]1C[C@H]2[C@@H]3CC[C@@]4(OCC4=O)[C@@]3(C)C[C@H](O)[C@]2(F)[C@@]2(C)C=CC(=O)C=C12,-16.6%,-24.4%,1.6%,-34.9%,17.4%,0.35%
O=C(O)c1ccncc1C(=O)O,-4.3%,-9.3%,-17.1%,0.25%,-5.8%,3%
COC(=O)CCNc1c(OC)ccc2ccccc12,22.1%,3.85%,11.8%,17.9%,28.4%,-5%
CCC(Oc1ccc(OC)c2c1C(=O)CCC2)C(=O)O (stereo unspecified),5.95%,1%,-18.9%,11.4%,-0.85%,7.55%
CC(C)(C)N[P+](Cc1ccccc1)(NC(C)(C)C)c1ccccc1,33.1%,10.9%,62%,-9.7%,3.65%,8.9%
CCCC(O)C(C)(C)[N+](=O)[O-] (stereo unspecified),60.9%,5.45%,12.9%,-2.85%,8%,9.95%
COC(=O)c1cc([N+](=O)[O-])c(Sc2ncnc3nc[nH]c23)c([N+](=O)[O-])c1,53%,25.6%,24.4%,80% (active),26.9%,34.8%
CC(NCCNC(C)c1ccccc1)c1ccccc1 (stereo unspecified),6.65%,-22.3%,-1.25%,-35.1%,1.85%,8.45%
O=C(CC1NCCS1)OCc1ccc(Br)cc1 (stereo unspecified),26.5%,14.1%,9.8%,24.7%,16.9%,50%
CCOC(=O)C1=C(O)CSC1=Nc1ccccc1,-16.3%,5.6%,-12.8%,-9.3%,-1.7%,22.9%
CC1(C(=O)O)CCC(C(=O)Nc2ccccc2)C1(C)C (stereo unspecified),-11.2%,-20.6%,5.05%,-0.35%,-13.1%,1.9%
C/C(=N\NC(N)=S)c1sc(-n2nc(-c3ccccc3)cc2-c2ccccc2)nc1C,4.65%,-18.2%,12.2%,0.25%,26.6%,15.7%
CCOC(=O)/C(=N/Nc1ccc(C)cc1)N1C(=S)C=C(C)NN(C)C1=S,-34.3%,4%,-31.1%,-13.3%,-19.7%,-30.9%
O=C(COc1ccc(Cl)cc1)N1N=C(c2ccc(Cl)cc2)CC1(O)c1ccccc1 (stereo unspecified),-15.8%,-29.8%,-8.9%,0.85%,-18.2%,-10.6%
CC(C)=CC1C(CO)C1(C)C (stereo unspecified),-7.8%,-17.2%,23.8%,-16.6%,-6.25%,-16.9%
O=C(NCc1ccccc1)C(c1ccccc1)c1ccccc1,1.85%,4.9%,2.6%,5.7%,-9.1%,0.8%
CS(=O)(=O)Nc1ccc(NS(C)(=O)=O)cc1,1.6%,17.5%,4.45%,1.75%,2.9%,-13.2%
COc1ccccc1CNCCCCCNCCCCCCCCCCNCCCCCNCc1ccccc1OC,-32.4%,-11.1%,-27.9%,-9.1%,-22%,-36.5%
COCCCCCOC,5.55%,-14.8%,-3.4%,6.6%,12.3%,1.55%

SMILES,growth inhibition [1],growth inhibition [2],growth inhibition [3],growth inhibition [4],growth inhibition [5],growth inhibition [6]
CCCC(=O)Nc1ccccc1,18.1%,-15.8%,8.75%,7%,-4.75%,19.6%
CC(Sc1nc2ccc(Cl)cc2[nH]1)C(=O)O (stereo unspecified),-11.8%,-4%,-0.9%,-16.9%,12.9%,-3.85%
C[C@@H]1CN[C@@H](C)CN1,-35.2%,-30.3%,-17.4%,-8.25%,-0.6%,3.8%
Cc1c(C(C)C(=O)O)c2ccccc2n1C (stereo unspecified),39%,12.9%,31.9%,33.1%,56.8%,45.1%
C[n+]1ccccc1CCC(=O)Nc1ccccc1,-0.65%,14.9%,2.05%,0.05%,0.7%,-17.9%
Cn1cnc([N+](=O)[O-])c1Sc1ccccc1N,-7.3%,-4.15%,0.45%,18.6%,-15.7%,-2.5%
O=C1C2C(C(=O)N1c1ccccc1)C1(c3ccccc3)CCC2(C(=O)c2ccccc2)O1 (stereo unspecified),56.4%,-14.3%,39.6%,-16.4%,9.05%,23.4%
Cc1cc(CN2CCCCC2)c(O)c(CN2CCCCC2)c1,-4.3%,-18.9%,-13.4%,-0.2%,-29.4%,-7.05%
O=C(N/N=C/c1ccc(Cl)cc1)C(c1ccccc1)N1CCCCC1 (stereo unspecified),4.7%,-2.65%,-0.2%,4.6%,8.55%,13.7%
C/C=C(\C)C(=O)N1c2ccccc2CC1c1c(C)[nH]c2ccccc12 (stereo unspecified),29.1%,3.65%,21.2%,19.9%,23.8%,11.1%
Clc1ccc(Cl)c(NNc2cc(Cl)ccc2Cl)c1,-29.1%,-45.5%,-3.9%,-0.9%,-39.5%,-34.5%
C/C(=N\[N+](C)(C)C)c1ccc2ccccc2c1,9.65%,-2.45%,-1.6%,5.5%,-6%,-9.6%
O=NN(CCCl)C(=O)Oc1ccc2ccccc2c1,29.4%,-9.35%,16.1%,-24.8%,6.2%,-0.5%
CN1CCCC2C(c3ccccc3)C(C3=NCCCC3)C(c3ccccc3)CC21 (stereo unspecified),-18.9%,-3.2%,-23.1%,-28.6%,-64.9%,-60.4%
Oc1ccc(Cl)cc1Cc1cc(Cl)cc(Cc2cc(Cl)cc(Cc3cc(Cl)cc(Cc4cc(Cl)ccc4O)c3O)c2O)c1O,-31.2%,0.5%,-5.4%,-16.6%,-26%,-27.1%
CN(N=O)C(=O)NCCSc1ncnc2nc[nH]c12,9.75%,13.1%,-2.25%,-108%,-2.5%,-17.2%
C=CCn1c(=S)sc2ccccc21,14.8%,13.3%,12.8%,17.7%,-7.65%,-1.95%
CCOC(=O)CCC1(CCC(=O)OCC)CCCCCCCCC(CCC(=O)OCC)(CCC(=O)OCC)C(=O)C1=O,12.9%,12.3%,-14.7%,38%,-4.7%,-1.3%
CCN(CC)CC(C)(C)C(=O)/C=C/c1ccc(C)cc1,39.5%,12.8%,57.5%,3.9%,-13.4%,19.9%
CCCCCCCCCCCCCCCCCCNC(=O)N1CCCCC1C (stereo unspecified),10.2%,-3.9%,-14.7%,-24.1%,-3.9%,14.3%
